The values below come from PubChem BioAssay.

Each structure is given as a SMILES string. The source made the active and inactive calls.

Test [1] in a line: optical density shifts of acrAB sulA E. coli – strain DRC41, OD650, 48 h, E. coli filamentation inducer project, primary screen (AID 1152).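 Also: E. coli MC1000 strain DRC41 lacking acrAB efflux pump and sulA.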 Conditions: higher = more signal, called active from +8 up or from −8 down.
The nature of test [2]: probe aLefty1 binding on compound microarray – biochemical, small-molecule microarray, 635/667 nm fluorescence, primary screen (AID 1153).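 Also: score merges spot fluorescence with signal-to-noise ratio from the scanned slide images.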 The following applies: higher = more signal.
Test [3] is described as follows: plasmodial surface anion channel blockers, osmotic lysis – cell-based, P. falciparum Indochina, OD700, 1 h, primary screen (AID 1154). Conditions: P. falciparum Indochina infected RBC osmotic lysis, higher = more signal, called active from +8 up or from −8 down.
The nature of test [4]: plasmodial surface anion channel blockers, osmotic lysis – cell-based, P. falciparum Indochina, OD700, 2 h, primary screen (AID 1155).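 Also: lysis reports solute entry through the parasite surface anion channel PSAC.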 Conditions: P. falciparum Indochina infected erythrocytes, higher = more signal, called active from +8 up or from −8 down.
Test [5] is described as follows: changes in parasitized red cell lysis, either direction – P. falciparum Indochina, OD700, 3 h, PSAC antagonist project, primary screen (AID 1156). The following applies: P. falciparum-infected erythrocytes, osmotic lysis, higher = more signal, called active from +8 up or from −8 down.
Test [6] in a line: plasmodial surface anion channel blockers, osmotic lysis – cell-based, P. falciparum Indochina, OD700, 18 h, primary screen (AID 1157). Conditions: P. falciparum Indochina infected erythrocytes, osmotic lysis OD700, 18 h; higher = more signal, called active from +8 up or from −8 down.
The nature of test [7]: S6 kinase pathway phospho-S6 level changes – cell-based, A549, cytoblot, luminescence, serum-stimulated, primary screen (AID 1158).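 Also: serum-stimulated A549 lung adenocarcinoma cells; signal is phosphorylated S6 detected by cytoblot immunostaining with HRP secondary.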 The following applies: 5 h, higher = more signal.
The target of test [8] is NADPH oxidase 2 (Homo sapiens) (UniProt P04839). Briefly: compounds shifting NOX2 Amplex Red fluorescence – cell-based, HEK293-NOX2, PMA-stimulated, NOX inhibitor project, primary screen (AID 1159). Also: test concentration not given here. Conditions: 45 min, higher = more signal, called active from +8 up or from −8 down.
Test [9] addresses NADPH oxidase 4 (Homo sapiens) (UniProt Q9NPH5). Briefly: compounds shifting NOX4 Amplex Red fluorescence – cell-based, HEK293-NOX4, tetracycline-induced, NOX inhibitor project, primary screen (AID 1160). The following applies: HEK293-NOX4, Amplex Red H2O2 fluorescence, 45 min; higher = more signal, called active from +8 up or from −8 down.
Test [10] addresses NADPH oxidase 5 (Homo sapiens) (UniProt Q96PH1). Briefly: compounds shifting NOX5 Amplex Red fluorescence – cell-based, HEK293-NOX5, NOX inhibitor project, primary screen (AID 1161). Conditions: HEK293-NOX5, ionomycin, 45 min, higher = more signal.
Test [11] can be described thus: compound effects on lung adenocarcinoma cell viability – A549, calcein-AM fluorescence, 48 h, basal, profiling panel (AID 1162). Also: test concentration not given here. The following applies: higher = more signal.
A short description of test [12]: compound effects on differentiated 3T3-L1 adipocyte viability – cell-based, 3T3-L1 adipocytes, calcein-AM fluorescence, 48 h, basal, profiling panel (AID 1163). Also: test concentration not given here. The following applies: 3T3-L1 adipocytes viability, higher = more signal.
Test [13] can be described thus: compound effects on hepatocellular carcinoma cell viability – HepG2, calcein-AM fluorescence, 48 h, basal, profiling panel (AID 1164). Also: test concentration not given here. Conditions: higher = more signal.
Test [14] is described as follows: compound effects on multiple myeloma cell viability – MM1S, calcein-AM fluorescence, 48 h, basal, profiling panel (AID 1165).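 Also: viability of MM1S multiple myeloma cells under basal unstimulated conditions; test concentration not given here.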 The following applies: higher = more signal.
Test [15] in a line: calcein-AM signal in unstimulated myeloma cells – cell-based, calcein-AM fluorescence, 48 h, PK04 Diversity Set, profiling panel (AID 1166).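 Also: cells grown under basal conditions without added stimulus; test concentration not given here.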 The following applies: RPMI8226 myeloma viability, higher = more signal.
A short description of test [16]: JC-1 mitochondrial signal, unstimulated HepG2 cells – cell-based, JC-1 fluorescence, 24 h, 100 nL compound, profiling panel (AID 1167). Also: test concentration not given here. The following applies: HepG2 mitochondrial potential, higher = more signal.
The nature of test [17]: JC-1 mitochondrial signal, unstimulated adipocytes – cell-based, JC-1 fluorescence, 3T3-L1 adipocytes, 24 h, 100 nL compound, profiling panel (AID 1168). Also: test concentration not given here. Conditions: JC-1 mitochondrial fluorescence, higher = more signal, called active from +8 up or from −8 down.
A short description of test [18]: JC-1 mitochondrial signal, unstimulated myeloma cells – cell-based, JC-1 fluorescence, RPMI8226, 24 h, 100 nL compound, profiling panel (AID 1169). Also: test concentration not given here. The following applies: JC-1 mitochondrial potential fluorescence, higher = more signal.
Test [19] can be described thus: JC-1 mitochondrial signal, unstimulated MM1S myeloma – cell-based, JC-1 fluorescence, 24 h, 100 nL compound, profiling panel (AID 1170). Also: test concentration not given here. The following applies: MM1S mitochondrial potential, higher = more signal.
Test [20] can be described thus: resazurin metabolic signal in A549 cells – cell-based, resazurin fluorescence, 24 h, PK04 Diversity Set, profiling panel (AID 1171). Also: test concentration not given here. The following applies: A549 viability, higher = more signal, called active from +8 up or from −8 down.

Sequence of NADPH oxidase 4 (Homo sapiens) (Q9NPH5 whole entry, looked up): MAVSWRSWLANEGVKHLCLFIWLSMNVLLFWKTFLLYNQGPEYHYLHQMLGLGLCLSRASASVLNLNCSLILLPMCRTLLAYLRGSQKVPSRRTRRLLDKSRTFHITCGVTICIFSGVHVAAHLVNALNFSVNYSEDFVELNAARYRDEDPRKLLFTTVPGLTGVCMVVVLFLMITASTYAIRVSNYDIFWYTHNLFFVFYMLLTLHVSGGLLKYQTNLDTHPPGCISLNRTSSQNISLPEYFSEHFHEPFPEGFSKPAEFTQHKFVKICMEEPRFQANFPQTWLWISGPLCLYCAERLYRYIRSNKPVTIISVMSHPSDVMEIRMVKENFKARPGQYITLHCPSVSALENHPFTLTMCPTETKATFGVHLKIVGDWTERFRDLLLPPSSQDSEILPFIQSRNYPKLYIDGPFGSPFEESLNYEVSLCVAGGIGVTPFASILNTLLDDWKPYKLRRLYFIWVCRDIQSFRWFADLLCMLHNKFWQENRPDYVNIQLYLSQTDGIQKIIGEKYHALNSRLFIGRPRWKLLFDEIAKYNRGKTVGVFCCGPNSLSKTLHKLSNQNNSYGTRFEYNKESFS
Sequence of NADPH oxidase 2 (Homo sapiens) (P04839 whole entry, looked up): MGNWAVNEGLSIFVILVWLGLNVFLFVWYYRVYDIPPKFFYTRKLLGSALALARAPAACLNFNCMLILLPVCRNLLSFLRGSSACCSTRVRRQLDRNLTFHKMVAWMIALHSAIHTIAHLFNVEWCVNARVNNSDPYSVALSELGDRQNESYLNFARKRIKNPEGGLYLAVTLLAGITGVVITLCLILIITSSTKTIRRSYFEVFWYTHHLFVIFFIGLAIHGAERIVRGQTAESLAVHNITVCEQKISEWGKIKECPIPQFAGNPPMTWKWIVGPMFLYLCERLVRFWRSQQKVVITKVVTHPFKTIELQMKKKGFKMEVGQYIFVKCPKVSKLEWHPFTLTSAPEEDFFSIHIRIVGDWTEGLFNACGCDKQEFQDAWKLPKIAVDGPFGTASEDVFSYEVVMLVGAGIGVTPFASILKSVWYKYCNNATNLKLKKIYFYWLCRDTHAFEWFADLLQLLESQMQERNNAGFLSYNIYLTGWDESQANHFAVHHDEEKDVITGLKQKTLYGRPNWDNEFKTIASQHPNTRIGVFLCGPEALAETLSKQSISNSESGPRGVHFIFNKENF
Sequence of NADPH oxidase 5 (Homo sapiens) (Q96PH1 whole entry, looked up): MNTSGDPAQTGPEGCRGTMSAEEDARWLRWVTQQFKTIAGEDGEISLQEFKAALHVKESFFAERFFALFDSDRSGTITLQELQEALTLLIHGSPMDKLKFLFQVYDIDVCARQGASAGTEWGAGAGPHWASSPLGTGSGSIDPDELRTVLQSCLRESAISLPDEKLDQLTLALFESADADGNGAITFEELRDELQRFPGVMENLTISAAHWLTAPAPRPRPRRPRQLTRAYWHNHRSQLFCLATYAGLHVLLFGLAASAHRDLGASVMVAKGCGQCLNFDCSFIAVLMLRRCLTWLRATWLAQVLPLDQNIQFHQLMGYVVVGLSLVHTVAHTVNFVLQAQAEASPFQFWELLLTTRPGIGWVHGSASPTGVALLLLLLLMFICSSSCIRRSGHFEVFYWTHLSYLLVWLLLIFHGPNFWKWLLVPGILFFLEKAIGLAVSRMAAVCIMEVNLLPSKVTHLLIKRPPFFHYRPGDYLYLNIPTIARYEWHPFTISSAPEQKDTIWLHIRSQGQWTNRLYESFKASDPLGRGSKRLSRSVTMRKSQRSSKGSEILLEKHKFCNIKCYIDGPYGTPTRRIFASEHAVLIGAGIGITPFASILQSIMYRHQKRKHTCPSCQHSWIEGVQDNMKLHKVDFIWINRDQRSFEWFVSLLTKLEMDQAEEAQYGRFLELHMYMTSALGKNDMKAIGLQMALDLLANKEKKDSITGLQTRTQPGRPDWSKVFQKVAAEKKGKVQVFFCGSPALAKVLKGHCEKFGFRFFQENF

Turning to `[N-]=[N+]=NCc1ccccc1[C@H]1OC(c2ccc(OCCCO)cc2)=N[C@@]1(Cc1ccccc1)C(=O)N1CCCCC1`, the z-score is 0.796 (inactive) in test [1]; 28.4 (active) in test [3]; 23.2 (active) in test [4]; 1.75 (inactive) in test [5]; 1.77 (inactive) in test [6]; 1.3 in test [7]. Also, the z-score in test [8] is -3.54 (inactive); in test [9], -0.919 (inactive); in [10], -1.28; in [11], 0.562; in [12], -0.359; in test [13], 0.505. Further, the z-score in test [14] was -0.085; in test [15] it was -0.909; in test [16], 0.732; in test [17] it was -0.677 (inactive); in test [18], -0.931; in test [19], -0.854. In addition, in test [20], the z-score is 0.151 (inactive). For the same compound, in [2], the composite z-score stood at 0.0331.
On to `CCCCN1CC=CC23O[C@@H]4/C=C\CCCOC(=O)C4[C@H]2C(=O)N(CCCO)[C@@H]3C1=O` (stereo not given in full), for which the z-score in [1] was -0.0884 (inactive); in [3] it was 0.897 (inactive); in test [4] it was 0.611 (inactive); in [5], -0.746 (inactive); in [6], 0.0888 (inactive); in [7], -0.207. The z-score is 1.59 (inactive) in test [8]; 0.593 (inactive) in [9]; 2.02 in [10]; -0.609 in test [11]; 0.803 in [12]; 0.186 in test [13]. Further, the z-score in [14] is -0.614; in test [15] it was -0.568; in test [16], -0.795; in test [17], 1.19 (inactive); in test [18], 0.16; in test [19] it was 0.597. Besides, the z-score in [20] was 0.216 (inactive). For the same compound, the composite z-score in test [2] was determined as 0.0927.
Turning to `CCOC(=O)C1=CCC(c2ccc(F)cc2)N(S(=O)(=O)c2ccc(C)cc2)C1` (stereo not given), the z-score is -1 (inactive) in test [1]; 1.44 (inactive) in test [3]; 0.952 (inactive) in [4]; -0.421 (inactive) in test [5]; 0.363 (inactive) in test [6]; -0.566 in test [7]. Besides, the z-score in test [8] was 0.396 (inactive); in test [9], -0.0222 (inactive); in test [10] it was 0.315; in test [11] it was -1.02; in test [12], -1.12; in test [13], -0.444. Also, the z-score in [14] is -0.434; in [15], -1.5; in test [16], -0.717; in [17] it was -1.01 (inactive); in test [18] it was 0.641; in [19], -1.66. Moreover, in test [20], the z-score was -0.0491 (inactive). The compound further had a composite z-score in test [2] of -0.147.
As for `C=C(CCCC)/C(=C/C[C@H](OC(C)=O)c1ccccc1OCCO)c1cnc2ccccc2c1`, the z-score is -0.413 (inactive) in [1]; 17.5 (active) in test [3]; 2.17 (inactive) in test [4]; 1.32 (inactive) in [5]; 0.996 (inactive) in [6]; -0.0149 in test [7]. For the same compound, the z-score in [8] was -1.41 (inactive); in test [9], -0.361 (inactive); in test [10], -1.62; in test [11], 0.615; in test [12], -0.466; in test [13], 0.0984. In addition, the z-score is -3.37 in test [14]; -2.83 in [15]; 1.14 in test [16]; -1.26 (inactive) in [17]; -0.247 in test [18]; -0.172 in test [19]. In addition, the z-score in [20] is -0.344 (inactive). This compound also showed a composite z-score in [2] of -0.0054.
`COc1ccc([Si](C)(C)[C@@H]2[C@@H](CCn3cc(CCO)nn3)O[C@]3(C(=O)N(Cc4cccc(N5C(=O)c6cccc7cccc5c67)c4)c4ccccc43)[C@H]2C)cc1`: the z-score in [1] is 0.259 (inactive); in test [3], 4.42 (inactive); in test [4], 1.6 (inactive); in test [5], 1.22 (inactive); in test [6] it was -0.682 (inactive); in test [7], 1.16. The z-score was 1.58 (inactive) in test [8]; 1.76 (inactive) in [9]; 1.3 in [10]; -2.01 in [11]; 1.32 in test [12]; -4.46 in [13]. Besides, the z-score in [14] was -2.86; in test [15], -4.41; in test [16], -0.414; in test [17], 1.02 (inactive); in [18], -0.931; in [19] it was -2.16. For the same compound, the z-score in test [20] was -3.53 (inactive). For the same compound, the composite z-score in test [2] is -0.0011.
With `COC(=O)[C@@]1(Cc2ccccc2)[C@H]2c3cc(C(=O)N4CCCC4)n(Cc4ccc(O)c(OC)c4)c3C[C@H]2CN1C(=O)c1ccccc1`, the z-score is -1.64 (inactive) in [1]; 3.85 (inactive) in test [3]; 0.496 (inactive) in [4]; 0.393 (inactive) in test [5]; 0.618 (inactive) in test [6]; -0.347 in test [7]. Also, the z-score in test [8] was -2.57 (inactive); in test [9] it was -6.07 (inactive); in [10], -3.82; in [11], 0.114; in [12], 0.0713; in test [13], 0.876. Further, the z-score in [14] is -1.27; in test [15], -1.65; in [16], 0.848; in test [17], -1.63 (inactive); in test [18], 0.332; in [19], -0.601. Besides, the z-score in test [20] is -1.5 (inactive). In test [2], this compound gave a composite z-score of 0.0147.
Take `CC(=CC1CCCCC1)[C@@H](NC(=O)c1cccnc1)c1ccc(-c2ccccc2)cc1`: the z-score in [1] was -2.67 (inactive); in test [3], 1.85 (inactive); in test [4], 0.943 (inactive); in test [5], -0.0465 (inactive); in test [6] it was 0.348 (inactive); in [7] it was -0.849. Moreover, the z-score was -1.27 (inactive) in test [8]; -2.55 (inactive) in [9]; -0.0302 in [10]; -1.3 in test [11]; -0.671 in [12]; -1.63 in [13]. The z-score is -2.15 in [14]; -2.59 in test [15]; -2.99 in [16]; -1.26 (inactive) in test [17]; 0.597 in [18]; -0.462 in test [19]. The z-score in [20] was 1.49 (inactive). The composite z-score in test [2] was 0.188.
For `C=CCC(OC(C)=O)[C@@H]1[C@@H](N(Cc2ccc(-c3cccc(C(F)(F)F)c3)o2)C(=O)c2cccc3ccccc23)c2cc(OCCCO)ccc2N1C(=O)Cc1ccc2ccccc2c1` (stereo not given in full), the z-score in test [1] is -0.599 (inactive); in [3] it was 0.877 (inactive); in [4], -0.397 (inactive); in test [5], 1.31 (inactive); in test [6], -0.449 (inactive); in [7], 0.359. The z-score is -2.15 (inactive) in [8]; -0.933 (inactive) in test [9]; -1.04 in test [10]; -0.285 in [11]; 0.784 in [12]; -0.0575 in [13]. Also, the z-score in test [14] is -0.564; in test [15], -2.04; in test [16], 1.1; in test [17], -0.62 (inactive); in test [18], -0.0209; in test [19], -0.0374. In addition, in test [20], the z-score was -0.0845 (inactive). The same compound had a composite z-score in test [2] of -0.147.
Turning to `COCC(=C=CC[C@@H](O)c1ccc(OCCO)cc1)C[C@@H](O)c1ccccn1`, the z-score in test [1] was -0.125 (inactive); in [3] it was 6.36 (inactive); in test [4], 0.848 (inactive); in test [5] it was -0.315 (inactive); in test [6], 0.429 (inactive); in test [7], -0.577. Also, the z-score in [8] was -0.0904 (inactive); in test [9] it was 0.654 (inactive); in test [10] it was 0.177; in test [11], -0.583; in test [12] it was -0.936; in test [13] it was -0.239. For the same compound, the z-score is -0.149 in [14]; -0.349 in test [15]; -0.964 in [16]; -0.522 (inactive) in test [17]; 0.375 in [18]; -0.719 in test [19]. Also, the z-score in test [20] is 0.192 (inactive). The same compound displayed a composite z-score in test [2] of -0.0061.
